Active and inactive are the calls of the source. How the source made its calls: active means hit-call score of the fitted dose curve at least 0.9, where 1 is the maximum; inactive means score below 0.9.
How the values were obtained:
[1] = ATG_BRE_CIS: Attagene CIS-FACTORIAL HepG2 Assay for human Bone Morphogenetic Protein (BMP) Response Element (BRE) (AID 2282933); details: HepG2 BMP response element reporter, Attagene transcription factor profiling; actives raise or lower the signal
How it was run: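 Endogenous transcription factor activity read in transiently transfected HepG2 cells after 24 h chemical exposure. Bidirectional curve fitting against DMSO; readout is reporter transcript level by RT-PCR with capillary electrophoresis of labelled products.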

[2] = target: Transcription factor E2F1 (Homo sapiens) (UniProt Q01094); assay: ATG_E2F_CIS: Attagene CIS-FACTORIAL HepG2 Assay for human E2F Transcription Factor 1 (AID 2282935); details: HepG2 Attagene cis-reporter, E2F reporter RNA transcripts; actives raise or lower the signal
Chain of Transcription factor E2F1 (Homo sapiens) (Q01094 whole entry, looked up): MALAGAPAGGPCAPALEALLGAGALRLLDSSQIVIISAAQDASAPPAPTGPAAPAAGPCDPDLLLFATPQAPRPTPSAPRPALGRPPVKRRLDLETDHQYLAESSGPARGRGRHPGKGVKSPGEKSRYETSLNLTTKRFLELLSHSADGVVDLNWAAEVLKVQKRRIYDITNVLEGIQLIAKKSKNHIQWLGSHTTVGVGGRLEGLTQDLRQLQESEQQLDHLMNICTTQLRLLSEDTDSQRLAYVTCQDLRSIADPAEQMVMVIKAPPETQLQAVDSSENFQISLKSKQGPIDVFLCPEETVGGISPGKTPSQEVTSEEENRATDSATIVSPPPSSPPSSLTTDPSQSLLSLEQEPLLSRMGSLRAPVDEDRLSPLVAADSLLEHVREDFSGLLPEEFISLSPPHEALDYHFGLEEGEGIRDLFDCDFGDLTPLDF
How it was run: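 HepG2 cells transiently transfected with multiplexed cis-element reporter units, dosed for 24 h. Reporter mRNA measured by RT-PCR, 6-FAM primer-extension labeling, HpaI digestion and capillary electrophoresis; bidirectional fit versus DMSO baseline.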

[3] = ATG_E_Box_CIS: Attagene CIS-FACTORIAL HepG2 Assay for human Enhancer Box (E-box) (AID 2282936); details: HepG2 E-box cis-reporter transcription, actives raise or lower the signal
How it was run: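 HepG2 cells transiently transfected with multiplexed cis-element reporter units sensing endogenous transcription factor activity; 24 h compound exposure. Reporter mRNA measured by RT-PCR, 6-FAM primer extension, HpaI digestion and capillary electrophoresis; bidirectional fit versus DMSO.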

[4] = ATG_M_61_CIS: Attagene CIS-FACTORIAL HepG2 Assay for M61 Transcription Factor (Internal Marker) (AID 2282937); details: HepG2 Attagene CIS-FACTORIAL M61 internal marker reporter; actives raise or lower the signal
How it was run: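 Cells were transfected with reporter units under cis-regulatory promoters, treated with chemicals for 24 h, then lysed for RNA. Reporter transcripts were quantified by RT-PCR and capillary electrophoresis, and activity was fitted bidirectionally against DMSO.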

[5] = ATG_EGR_CIS: Attagene CIS-FACTORIAL HepG2 Assay for human Early Growth Response 1 (EGR1) (AID 2282938); details: HepG2 Attagene CIS-FACTORIAL EGR reporter mRNA; actives raise or lower the signal
How it was run: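 Endogenous TF activity in HepG2 liver cells was gauged through cis-promoter reporter constructs transiently transfected. After 24 h dosing, reporter mRNA was quantified by RT-PCR and capillary electrophoresis, and curves fitted in both directions versus DMSO.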

[6] = ATG_M_19_CIS: Attagene CIS-FACTORIAL HepG2 Assay for M19 Transcription Factor (Internal Marker) (AID 2282939); details: HepG2 Attagene CIS-FACTORIAL M19 internal marker reporter; actives raise or lower the signal
How it was run: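 Internal marker readout, fitted in both directions against DMSO, from HepG2 cells carrying transfected cis-element reporter constructs; RT-PCR and capillary electrophoresis of reporter mRNA after 24 h exposure.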

[7] = ATG_ERE_CIS: Attagene CIS-FACTORIAL HepG2 Assay for Estrogen Response Element (ERE) (AID 2282940); details: HepG2 ERE cis-reporter, Attagene RNA transcript; actives raise or lower the signal
How it was run: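 After 24 h compound treatment, RNA from transfected HepG2 cells was reverse-transcribed, reporter cDNA PCR-amplified, FAM-labelled, HpaI-cut and resolved by capillary electrophoresis. ERE-driven cis reporter transcripts reflect endogenous factors; gain or loss scored against DMSO.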

[8] = ATG_Ets_CIS: Attagene CIS-FACTORIAL HepG2 Assay for human Erythroblast Transformation Specific (ETS) (AID 2282941); details: HepG2 ETS cis-reporter transcription, actives raise or lower the signal
How it was run: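 Steps: transfect HepG2 with multiple reporter units; treat compound 24 h; isolate RNA, DNase-treat, reverse-transcribe; PCR-amplify, label with 6-FAM, digest with HpaI; separate by capillary electrophoresis. Activity fitted both directions versus DMSO.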

[9] = target: Hepatocyte nuclear factor 3-beta (Homo sapiens) (UniProt Q9Y261); assay: ATG_FoxA2_CIS: Attagene CIS-FACTORIAL HepG2 Assay for human Forkhead box A2 (FOXA2) (AID 2282942); details: HepG2 cis-reporter transcription factor activity, 24 h; actives raise or lower the signal
Chain of Hepatocyte nuclear factor 3-beta (Homo sapiens) (Q9Y261 whole entry, looked up): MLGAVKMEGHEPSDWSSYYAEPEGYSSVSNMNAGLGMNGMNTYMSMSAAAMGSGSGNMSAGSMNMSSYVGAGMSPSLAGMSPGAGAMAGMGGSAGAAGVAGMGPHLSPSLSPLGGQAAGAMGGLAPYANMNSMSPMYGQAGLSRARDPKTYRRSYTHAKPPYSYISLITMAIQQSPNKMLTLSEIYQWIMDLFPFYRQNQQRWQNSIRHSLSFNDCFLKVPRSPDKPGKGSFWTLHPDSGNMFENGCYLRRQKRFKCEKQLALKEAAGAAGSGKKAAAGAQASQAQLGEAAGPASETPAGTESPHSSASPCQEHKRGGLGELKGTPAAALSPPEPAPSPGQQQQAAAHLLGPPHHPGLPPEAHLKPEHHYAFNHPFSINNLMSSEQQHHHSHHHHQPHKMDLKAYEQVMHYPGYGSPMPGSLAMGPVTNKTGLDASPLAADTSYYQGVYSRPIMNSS
How it was run: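 Endogenous transcription factor activity was read in HepG2 cells carrying transiently transfected cis-promoter reporter units. After 24 h dosing, reporter mRNA was quantified by RT-PCR and capillary electrophoresis, and values fitted bidirectionally versus DMSO.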

[10] = ATG_FoxO_CIS: Attagene CIS-FACTORIAL HepG2 Assay for human Forkhead box O (FoxO) (AID 2282943); details: HepG2 Attagene cis-reporter, FoxO element, mRNA; actives raise or lower the signal
How it was run: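 HepG2 cells transiently transfected with cis-promoter-driven multiple reporter transcription units; 24 h after chemical dosing, reporter mRNA quantified by RT-PCR, fluorescent primer extension, HpaI digestion and capillary electrophoresis. Bidirectional fitting versus DMSO baseline.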

[11] = ATG_GATA_CIS: Attagene CIS-FACTORIAL HepG2 Assay for human GATA Binding Protein (AID 2282944); details: HepG2 GATA cis-element reporter, Attagene multiplex mRNA; actives raise or lower the signal
How it was run: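 Reporter transcripts from a GATA cis-regulated unit, among multiplexed reporters in transfected HepG2 cells, were measured by RT-PCR with capillary electrophoresis after 24 h dosing. Induction or loss scored relative to DMSO.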

[12] = ATG_GLI_CIS: Attagene CIS-FACTORIAL HepG2 Assay for human Zinc Finger Protein GLI1 (AID 2282945); details: HepG2, Attagene cis-factorial reporter mRNA, GLI element; actives raise or lower the signal
How it was run: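 HepG2 cells transiently transfected with cis-promoter multiplexed reporter units report endogenous transcription factor activity. After 24 h chemical exposure, reporter mRNA was quantified by RT-PCR, 6-FAM labelling, HpaI digestion and capillary electrophoresis, with bidirectional fitting against DMSO.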

[13] = ATG_ISRE_CIS: Attagene CIS-FACTORIAL HepG2 Assay for human Interferon Regulatory Factor 1 (IRF1) binding to an Interferon-Stimulated Response Element (ISRE) (AID 2282948); details: HepG2 ISRE cis-reporter (Attagene), mRNA transcription readout; actives raise or lower the signal
How it was run: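 Transfected HepG2 (multiple reporter transcription units, cis elements) dosed 24 h. RNA → oligo(dT) RT → PCR → 6-FAM primer extension → HpaI → CE. DMSO = negative control/baseline.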

[14] = ATG_M_32_CIS: Attagene CIS-FACTORIAL HepG2 Assay for M32 Transcription Factor (Internal Marker) (AID 2282949); details: HepG2 Attagene cis-factorial M32 reporter, mRNA; actives raise or lower the signal;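 further: background control marker of the multiplexed CIS panel rather than a real target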
How it was run: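 Internal background marker read-out: RT-PCR/capillary electrophoresis fluorescence of reporter transcripts from transiently transfected HepG2 cells after 24 h chemical exposure. Activity fitted bidirectionally relative to DMSO negative control.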

[15] = ATG_M_06_CIS: Attagene CIS-FACTORIAL HepG2 Assay for M06 Transcription Factor (Internal Marker) (AID 2282950); details: HepG2 Attagene CIS-FACTORIAL M06 internal marker reporter; actives raise or lower the signal
How it was run: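 Serves as a background control readout. Transfected HepG2 exposed to compounds for 24 h, then reporter transcripts quantified by fluorescent RT-PCR and capillary electrophoresis. Both directions fitted against DMSO baseline.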

[16] = ATG_AP_2_CIS: Attagene CIS-FACTORIAL HepG2 Assay for human Activator Protein 2 (AP-2) (AID 2282932); details: HepG2 AP-2 cis-reporter, Attagene transcription factor profiling; actives raise or lower the signal
How it was run: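 HepG2 cells were transiently transfected with multiple cis-promoter reporter transcription units and dosed for 24 h. Reporter mRNA was measured by RT-PCR with capillary electrophoresis fluorescence; bidirectional fits relative to DMSO baseline.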

[17] = target: Retinoic acid receptor alpha (Homo sapiens) (UniProt P10276); assay: ATG_DR5_RAR_CIS: Attagene CIS-FACTORIAL HepG2 Assay for human Retinoic Acid Receptor Alpha (RARE), DR5 submotif (AID 2282934); details: HepG2 Attagene cis-factorial RARE DR5 reporter, mRNA; actives raise or lower the signal
Chain of Retinoic acid receptor alpha (Homo sapiens) (P10276 whole entry, looked up): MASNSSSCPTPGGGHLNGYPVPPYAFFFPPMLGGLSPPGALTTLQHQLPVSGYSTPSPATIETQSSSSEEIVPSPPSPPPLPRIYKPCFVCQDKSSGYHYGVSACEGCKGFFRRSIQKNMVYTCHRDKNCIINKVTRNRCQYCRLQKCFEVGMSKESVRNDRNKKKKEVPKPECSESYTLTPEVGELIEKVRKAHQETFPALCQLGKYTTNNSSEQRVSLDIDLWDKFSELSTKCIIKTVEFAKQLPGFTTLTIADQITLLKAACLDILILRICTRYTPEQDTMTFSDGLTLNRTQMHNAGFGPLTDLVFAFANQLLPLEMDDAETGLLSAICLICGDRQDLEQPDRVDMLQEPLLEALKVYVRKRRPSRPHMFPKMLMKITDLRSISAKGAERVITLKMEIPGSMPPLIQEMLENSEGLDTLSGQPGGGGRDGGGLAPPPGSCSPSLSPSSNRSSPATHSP
How it was run: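 HepG2 cells transiently transfected with multiplexed reporter units under cis (DR5 RARE) promoters, so endogenous transcription factor activity is measured. After 24 h compound exposure, reporter mRNA is quantified by RT-PCR with fluorescent labelling and capillary electrophoresis; bidirectional fitting versus DMSO.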

[18] = ATG_GRE_CIS: Attagene CIS-FACTORIAL HepG2 Assay for human Glucocorticoid Response Elements (GRE) (AID 2282947); details: HepG2 GRE cis-reporter, Attagene multiplex mRNA; actives raise or lower the signal
How it was run: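 HepG2 cells transiently transfected with multiple cis-promoter reporter units measure endogenous TF activity; 24 h compound exposure. Reporter mRNA quantified by RT-PCR, FAM labelling, HpaI digestion and capillary electrophoresis; bidirectional fit vs DMSO baseline.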

[19] = target: Bile acid receptor (Homo sapiens) (UniProt Q96RI1); assay: ATG_IR1_CIS: Attagene CIS-FACTORIAL HepG2 Assay for human Nuclear Receptor Subfamily 1 Group H Member 4 (NR1H4), IR1 submotif (AID 2282946); details: IR1 reporter transcription, actives raise or lower the signal
Chain of Bile acid receptor (Homo sapiens) (Q96RI1 whole entry, looked up): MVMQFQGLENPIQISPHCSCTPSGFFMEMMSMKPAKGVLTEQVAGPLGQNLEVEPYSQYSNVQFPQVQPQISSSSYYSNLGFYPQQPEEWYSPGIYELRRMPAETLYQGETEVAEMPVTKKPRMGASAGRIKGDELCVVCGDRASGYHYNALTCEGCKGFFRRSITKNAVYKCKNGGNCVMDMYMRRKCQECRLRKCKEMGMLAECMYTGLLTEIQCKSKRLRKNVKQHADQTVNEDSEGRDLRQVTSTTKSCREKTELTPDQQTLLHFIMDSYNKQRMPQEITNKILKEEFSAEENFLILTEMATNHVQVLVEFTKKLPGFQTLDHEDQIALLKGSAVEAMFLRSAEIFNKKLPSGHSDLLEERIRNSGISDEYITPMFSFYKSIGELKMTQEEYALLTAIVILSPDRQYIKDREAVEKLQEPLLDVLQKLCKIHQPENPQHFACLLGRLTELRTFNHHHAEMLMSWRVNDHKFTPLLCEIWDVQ
How it was run: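 Transient MRTU transfection, HepG2; 24 h dosing; RNA → RT-PCR → 6-FAM primer extension → HpaI digest → capillary electrophoresis fluorescence. Gain/loss of signal fitted relative to DMSO.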

Measured: AC50

CC1CN1P(=O)(N1CC1C)N1CC1C (stereo not given)
not listed: [16] | [17] | [18] | [19]
inactive: all other assays above

CCOP(=S)(OCC)SCSP(=S)(OCC)OCC
active: [7] 6.47 µM
not listed: [19]
inactive: all other assays above

CN(C)N=O
not listed: [7]
inactive: all other assays above

CC(=O)C(Cl)C(=O)N(C)C (stereo not given)
active: [8] 100 µM
not listed: [17] | [19]
inactive: all other assays above

CCC1(c2ccc(N)cc2)CCC(=O)NC1=O (stereo not given)
not listed: [6] | [17]
inactive: all other assays above

Cc1cc(Cl)ccc1O[C@H](C)C(=O)O
not listed: [18] | [19]
inactive: all other assays above

ClC1=C(Cl)[C@]2(Cl)[C@H]3[C@H]([C@H]4C=C[C@H]3C4)[C@@]1(Cl)C2(Cl)Cl
active: [7] 9.92 µM
not listed: [6] | [17] | [19]
inactive: all other assays above

C[C@@H](Oc1ccc(Cl)cc1Cl)C(=O)O
inactive: all assays above

CC(C)(C)c1cc(O)ccc1O
active: [1] 19.8 µM | [2] 66.5 µM | [5] 120 µM
not listed: [16]
inactive: all other assays above

From PubChem BioAssay (EPA / NIEHS)
